From PubChem BioAssay (Tox21)
Records with an inconclusive call do not appear. Activity calls are given as the source filed them. The call rests on the fitted dose curve.

How the values were obtained:
[1] = molecular target: Acetylcholinesterase (Homo sapiens) (UniProt P22303); test: Acetylcholinesterase (AChE) small molecule antagonists: colormetric cell-based qHTS assay (AID 1347395); further: nearly all actives have a fitted effect of over 30% in size
Procedure, shortened: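 Quantitative HTS in attached SH-SY5Y cells: 30 min compound exposure, then 90 min with acetylthiocholine and DTNB at 37 C; colour from thiocholine reports AChE activity.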

[2] = molecular target: Acetylcholinesterase (Homo sapiens) (UniProt P22303); test: Acetylcholinesterase (AChE) small molecule antagonists: enzyme-based qHTS assay (AID 1347397); settings: Potency: AChE enzyme activity inhibition; outcome: AChE enzyme activity inhibition; further: nearly all actives have a fitted effect of over 55% in size
Procedure, shortened: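 First, recombinant human AChE (50 mU/mL as dispensed) received test compound or DMSO. Second, plates stood 30 min at room temperature. Third, DTNB and acetylthiocholine were added, followed by 10 min at room temperature and colorimetric detection.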

[3] = molecular target: Acetylcholinesterase (Homo sapiens) (UniProt P22303); test: Acetylcholinesterase (AChE) small molecule antagonists: fluorescence cell-based qHTS assay (AID 1347398); settings: Potency: AChE activity; outcome: AChE activity; further: nearly all actives have a fitted effect of over 50% in size
Procedure, shortened: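 Homogeneous quantitative HTS format. SH-SY5Y cells seeded at 2,000 per well settle overnight at 37 C. Compound pretreatment runs 30 min (37 C, 5% CO2); substrate/probe mix then reacts 40 min at RT before reading 490/520 nm.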

[4] = molecular target: Acetylcholinesterase (Homo sapiens) (UniProt P22303); test: Acetylcholinesterase (AChE) small molecule antagonists: enzyme-based qHTS assay with human liver microsomes (AID 1347399); settings: Potency: qHTS inhibition; outcome: qHTS inhibition; further: nearly all actives have a fitted effect of over 60% in size
Procedure, shortened: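 Recombinant human AChE (50 mU/mL in the enzyme mix) and human liver microsomes (0.25 mg/mL final) were preincubated with compound and NADPH (0.25 mg/mL final) for 30 min at 37 C. Acetylthiocholine/DTNB was then added; thiocholine was read colorimetrically after 10 min at room temperature.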

Measured: Potency

Sequence of Acetylcholinesterase (Homo sapiens) (P22303 whole entry, looked up): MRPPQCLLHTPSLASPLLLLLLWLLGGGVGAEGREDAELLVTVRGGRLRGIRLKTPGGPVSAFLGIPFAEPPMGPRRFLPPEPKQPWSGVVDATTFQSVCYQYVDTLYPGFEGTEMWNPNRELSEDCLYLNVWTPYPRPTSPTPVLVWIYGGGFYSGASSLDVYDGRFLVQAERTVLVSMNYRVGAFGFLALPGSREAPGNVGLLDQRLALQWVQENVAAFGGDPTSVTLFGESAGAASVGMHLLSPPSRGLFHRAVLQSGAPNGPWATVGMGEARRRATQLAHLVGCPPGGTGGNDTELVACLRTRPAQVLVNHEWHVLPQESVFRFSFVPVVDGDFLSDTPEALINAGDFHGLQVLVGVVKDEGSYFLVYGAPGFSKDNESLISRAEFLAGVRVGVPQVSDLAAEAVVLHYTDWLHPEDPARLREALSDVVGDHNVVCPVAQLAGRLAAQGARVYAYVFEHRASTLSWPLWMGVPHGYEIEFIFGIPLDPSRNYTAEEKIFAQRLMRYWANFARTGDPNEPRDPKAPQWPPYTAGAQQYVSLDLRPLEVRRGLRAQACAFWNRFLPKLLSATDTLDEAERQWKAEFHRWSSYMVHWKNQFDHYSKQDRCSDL

CC1=C(CC=O)C(C)(C)CCC1
inactive: all assays above

CC(CN=Cc1ccccc1O)N=Cc1ccccc1O (centres undefined)
inactive: all assays above

C=CC(=O)NCOCC(C)C
inactive: all assays above

CCCCCCCCC(C)=O
inactive: all assays above

COCCO
inactive: all assays above

C[C@@]12CCC[C@H]1[C@@H]1CC[C@H]3C[C@@H](O)CC[C@]3(C)[C@H]1CC2
inactive: all assays above

CC(C)CCC(=O)CCC(C)C
inactive: all assays above

Cc1nnc(SCC2=C(C(=O)O)N3C(=O)[C@@H](NC(=O)Cn4cnnn4)[C@H]3SC2)s1
inactive: all assays above

CCC(C)N(C)C(=O)c1cc2ccccc2c(-c2ccccc2Cl)n1 (centres undefined)
inactive: all assays above

CCCCOCCOC(=O)COc1nc(Cl)c(Cl)cc1Cl
inactive: all assays above

CC(C)CCCO
inactive: all assays above

CCc1cccc(C)c1
inactive: all assays above

CCc1cccc(CC)c1NC(=O)C(=O)O
inactive: all assays above

Oc1c(Br)cc(Br)c2cccnc12
inactive: all assays above

OCCC(F)(F)C(F)(F)C(F)(F)C(F)(F)C(F)(F)C(F)(F)C(F)(F)C(F)(F)F
inactive: all assays above

CN(C)CCc1c[nH]c2ccc(CS(=O)(=O)N3CCCC3)cc12
inactive: all assays above

O=[N+]([O-])c1cncn1CCN1CCOCC1
inactive: all assays above

CCCCOC(=O)CCCCCCCC(=O)OCCCC
inactive: all assays above

CC(=O)c1cc(C)oc1C
inactive: all assays above

C=CN1CCCCCC1=O
inactive: all assays above

CC(=O)OC(OC(C)=O)c1ccc([N+](=O)[O-])o1
inactive: all assays above
